Results reported in PubChem BioAssay (NCATS).
Values without a mark were called inactive. Calls of active or inactive are those of the source. The rule behind the calls is not given here.

system: HIV-1 nucleocapsid protein NCp7 (binding to TG oligonucleotide); experiment: HIV Nucleocapsid (AID 346); details: HIV-1 NC / fluorescein-TGTGTGTG probe, fluorescence polarization;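 note: potency is for inhibitors that block NC binding and lower polarization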
Procedure, shortened: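 NCp7 100 nM + fluorescein TG4xF 10 nM; Hepes pH 7.5/250mM NaCl/1uM ZnCl2/0.004% PEG 20000; 1 hr RT; FP, 45 s exposure; oligo-only wells as negative control.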
Potency is the fitted concentration of half-maximal effect.

Row | Compound | Potency
1 | CN(C)c1ccc(-c2ccc3ncnc(NCc4ccccc4)c3c2)cc1 | > 20 µM
2 | CN(C)c1ncc2nc(-c3ccc(Cl)cc3)c(=O)n(Cc3ccc(F)cc3)c2n1 | > 4 µM
3 | COCCn1c(=O)c(-c2cc(F)cc(F)c2)nc2cnc(Nc3cccc(OC)c3)nc21 | 3.99 µM (active)
4 | COC(=O)N1CCC2(CC1)CCN(C(c1ccccc1)c1ccccc1)CC2 | > 20 µM
5 | COc1ccccc1CNc1nc(-c2ccoc2)nc2ccccc12 | > 20 µM
6 | COc1ccc(CNc2ccnc(-c3ccccc3Cl)n2)c(OC)c1 | > 20 µM
7 | CN(C)C(=O)c1ccc(-c2cc(NCc3ccccc3)ncn2)cc1 | > 20 µM
8 | Cc1nc2cnc(N3CCOCC3)nc2n(C2CC2)c1=O | > 20 µM
9 | O=c1cnc2cnc(N3CCOCC3)nc2n1Cc1ccc(F)cc1 | 20.6 µM
10 | O=C(Nc1ccccc1)N1CC2(CCN(C(=O)c3cccc(F)c3)CC2)C1 | > 20 µM
11 | Cn1c(=O)c(-c2ccc(Cl)cc2)nc2cnc(N3CCNCC3)nc21 | > 20 µM
12 | O=C(Oc1ccccc1)N1CCC2(CC1)CCN(c1ccccn1)CC2 | > 20 µM
13 | Cc1noc(C)c1-c1ccc2ncnc(NC3CCNCC3)c2c1 | > 20 µM
14 | COc1cccc(Cn2c(=O)c(-c3ccc(F)cc3)nc3cnc(N4CCOCC4)nc32)c1 | > 20 µM
15 | O=c1c(-c2ccc(Cl)cc2)nc2cnc(Oc3ccccc3)nc2n1C1CC1 | > 20 µM
